The full data set covers some 8,800 targets. This sample favours those with a hit. About 0.5% of all pairs of compound and target were hits.
Compound: COc1cc(Nc2ncc3c(n2)-c2ccc(Cl)cc2C(c2c(F)cccc2OC)=NC3)ccc1C(=O)O [alisertib]
Test: log2 fold change, soluble protein after heating vs DMSO (PISA); higher = thermal stabilisation; K562 lysate, 10 uM; active = over 0.2 and 3.5 SD of the protein, either way, in both replicates (recomputed)
Method in brief: (§1)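 Log-two fold change in thermal stability relative to solvent controls is reported from duplicates. For each sample, crude K562 extract from dounce-homogenised pellets in PBS pH 7.4 with 1 mM MgCl2, at 1 mg/mL protein, was treated with 10 μM compound for 30 min. Aliquots heated for 3 min across 48°C-58°C were pooled, brought to 0.5% NP-40 at 4°C and cleared at 21,000xg for 90 min. The supernatant was quantified by TMTpro 16plex LC-MS/MS with channel sums equalised.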

Sequence of UniProt Q9Y5N5 (Q9Y5N5 whole entry, looked up, one chain of several): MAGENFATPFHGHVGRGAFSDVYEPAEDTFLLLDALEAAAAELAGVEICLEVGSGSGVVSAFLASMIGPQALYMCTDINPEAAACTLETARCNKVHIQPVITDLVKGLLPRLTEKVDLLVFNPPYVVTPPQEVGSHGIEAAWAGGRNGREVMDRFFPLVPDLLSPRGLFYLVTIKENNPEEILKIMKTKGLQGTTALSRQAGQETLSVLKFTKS
Sequence of UniProt Q6IBW4 (Q6IBW4 whole entry, looked up): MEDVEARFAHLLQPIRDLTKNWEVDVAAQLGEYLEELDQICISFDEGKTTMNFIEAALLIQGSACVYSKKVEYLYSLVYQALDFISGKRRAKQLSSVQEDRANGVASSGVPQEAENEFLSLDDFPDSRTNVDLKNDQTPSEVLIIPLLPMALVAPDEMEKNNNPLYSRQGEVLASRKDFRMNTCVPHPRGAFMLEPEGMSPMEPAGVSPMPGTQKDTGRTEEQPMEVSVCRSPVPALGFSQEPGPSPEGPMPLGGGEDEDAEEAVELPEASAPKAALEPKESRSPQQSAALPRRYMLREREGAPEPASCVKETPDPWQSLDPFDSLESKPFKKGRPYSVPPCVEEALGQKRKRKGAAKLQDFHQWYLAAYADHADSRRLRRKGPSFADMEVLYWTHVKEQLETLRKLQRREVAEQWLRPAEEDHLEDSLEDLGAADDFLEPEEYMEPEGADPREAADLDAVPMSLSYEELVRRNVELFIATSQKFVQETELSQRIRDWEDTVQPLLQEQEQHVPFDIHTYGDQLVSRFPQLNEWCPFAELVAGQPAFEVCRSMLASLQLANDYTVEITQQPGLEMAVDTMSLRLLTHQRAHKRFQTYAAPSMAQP
Sequence of UniProt P52179 (P52179 whole entry, looked up): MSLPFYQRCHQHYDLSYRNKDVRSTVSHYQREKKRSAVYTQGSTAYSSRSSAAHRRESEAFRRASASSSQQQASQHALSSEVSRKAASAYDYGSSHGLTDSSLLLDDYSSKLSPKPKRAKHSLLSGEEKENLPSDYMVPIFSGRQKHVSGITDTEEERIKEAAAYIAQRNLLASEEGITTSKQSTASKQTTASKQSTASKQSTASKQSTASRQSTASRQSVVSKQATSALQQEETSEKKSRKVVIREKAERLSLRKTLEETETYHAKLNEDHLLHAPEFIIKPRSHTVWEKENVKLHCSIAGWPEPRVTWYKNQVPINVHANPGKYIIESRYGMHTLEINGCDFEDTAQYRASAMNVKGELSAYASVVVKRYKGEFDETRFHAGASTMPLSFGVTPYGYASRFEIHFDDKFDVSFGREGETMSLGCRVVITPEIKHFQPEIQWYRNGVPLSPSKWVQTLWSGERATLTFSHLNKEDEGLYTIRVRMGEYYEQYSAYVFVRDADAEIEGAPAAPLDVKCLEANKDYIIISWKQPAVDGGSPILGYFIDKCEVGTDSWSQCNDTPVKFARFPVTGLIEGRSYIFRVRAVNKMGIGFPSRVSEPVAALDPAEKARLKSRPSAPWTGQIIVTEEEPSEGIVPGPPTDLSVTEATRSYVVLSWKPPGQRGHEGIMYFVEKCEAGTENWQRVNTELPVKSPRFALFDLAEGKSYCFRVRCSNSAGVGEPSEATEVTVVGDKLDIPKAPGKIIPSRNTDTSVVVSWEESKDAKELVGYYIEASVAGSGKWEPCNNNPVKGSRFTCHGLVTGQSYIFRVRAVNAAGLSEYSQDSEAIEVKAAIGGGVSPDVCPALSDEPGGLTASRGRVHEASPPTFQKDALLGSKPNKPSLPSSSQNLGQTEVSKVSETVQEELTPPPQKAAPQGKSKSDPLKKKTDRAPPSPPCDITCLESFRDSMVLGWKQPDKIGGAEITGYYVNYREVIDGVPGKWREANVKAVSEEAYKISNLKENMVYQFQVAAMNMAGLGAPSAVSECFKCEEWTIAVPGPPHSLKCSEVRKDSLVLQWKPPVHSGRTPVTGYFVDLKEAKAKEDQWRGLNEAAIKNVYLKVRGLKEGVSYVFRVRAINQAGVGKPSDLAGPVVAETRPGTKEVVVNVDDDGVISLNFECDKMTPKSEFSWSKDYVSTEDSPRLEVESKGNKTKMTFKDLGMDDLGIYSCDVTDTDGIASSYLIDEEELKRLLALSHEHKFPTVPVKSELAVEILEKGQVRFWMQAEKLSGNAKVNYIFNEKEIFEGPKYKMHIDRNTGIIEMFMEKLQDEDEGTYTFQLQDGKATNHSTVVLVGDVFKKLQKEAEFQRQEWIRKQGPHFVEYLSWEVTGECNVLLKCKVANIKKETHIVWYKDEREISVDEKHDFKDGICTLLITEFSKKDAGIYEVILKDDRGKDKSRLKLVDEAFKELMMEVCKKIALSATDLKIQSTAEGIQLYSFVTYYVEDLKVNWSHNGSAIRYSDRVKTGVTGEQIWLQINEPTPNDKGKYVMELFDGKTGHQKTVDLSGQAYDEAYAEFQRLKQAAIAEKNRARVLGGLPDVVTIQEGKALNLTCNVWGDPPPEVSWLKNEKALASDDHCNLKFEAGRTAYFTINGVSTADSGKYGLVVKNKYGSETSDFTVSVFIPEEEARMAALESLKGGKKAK
Sequence of UniProt Q147X3 (Q147X3 whole entry, looked up): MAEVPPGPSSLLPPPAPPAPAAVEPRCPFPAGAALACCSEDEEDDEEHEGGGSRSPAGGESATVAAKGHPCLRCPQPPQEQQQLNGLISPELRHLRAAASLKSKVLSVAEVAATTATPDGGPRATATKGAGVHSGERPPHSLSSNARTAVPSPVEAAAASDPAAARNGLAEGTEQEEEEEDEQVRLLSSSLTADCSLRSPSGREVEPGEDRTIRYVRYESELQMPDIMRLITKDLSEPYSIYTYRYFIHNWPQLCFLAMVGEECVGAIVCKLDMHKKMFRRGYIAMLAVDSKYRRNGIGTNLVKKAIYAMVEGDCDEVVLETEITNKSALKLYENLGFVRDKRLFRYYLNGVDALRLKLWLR
Sequence of UniProt Q9Y5A7 (Q9Y5A7 whole entry, looked up): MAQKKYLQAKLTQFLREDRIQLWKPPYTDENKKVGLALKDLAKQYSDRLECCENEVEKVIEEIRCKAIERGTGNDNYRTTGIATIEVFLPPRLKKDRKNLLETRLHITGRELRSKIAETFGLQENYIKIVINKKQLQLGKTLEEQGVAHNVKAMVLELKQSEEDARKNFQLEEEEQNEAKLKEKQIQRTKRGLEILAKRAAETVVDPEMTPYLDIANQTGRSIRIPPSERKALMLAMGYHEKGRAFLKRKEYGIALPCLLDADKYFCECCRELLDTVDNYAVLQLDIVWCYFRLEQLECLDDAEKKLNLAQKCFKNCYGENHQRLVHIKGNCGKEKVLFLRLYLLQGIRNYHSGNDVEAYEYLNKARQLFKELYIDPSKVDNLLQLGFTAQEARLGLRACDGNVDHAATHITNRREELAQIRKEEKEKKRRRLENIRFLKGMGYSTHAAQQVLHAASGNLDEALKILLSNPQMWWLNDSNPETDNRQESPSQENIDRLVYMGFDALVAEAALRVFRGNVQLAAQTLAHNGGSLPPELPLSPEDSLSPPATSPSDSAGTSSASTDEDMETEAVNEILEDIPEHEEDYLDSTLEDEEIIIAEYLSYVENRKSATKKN
Sequence of UniProt P20585 (P20585 whole entry, looked up): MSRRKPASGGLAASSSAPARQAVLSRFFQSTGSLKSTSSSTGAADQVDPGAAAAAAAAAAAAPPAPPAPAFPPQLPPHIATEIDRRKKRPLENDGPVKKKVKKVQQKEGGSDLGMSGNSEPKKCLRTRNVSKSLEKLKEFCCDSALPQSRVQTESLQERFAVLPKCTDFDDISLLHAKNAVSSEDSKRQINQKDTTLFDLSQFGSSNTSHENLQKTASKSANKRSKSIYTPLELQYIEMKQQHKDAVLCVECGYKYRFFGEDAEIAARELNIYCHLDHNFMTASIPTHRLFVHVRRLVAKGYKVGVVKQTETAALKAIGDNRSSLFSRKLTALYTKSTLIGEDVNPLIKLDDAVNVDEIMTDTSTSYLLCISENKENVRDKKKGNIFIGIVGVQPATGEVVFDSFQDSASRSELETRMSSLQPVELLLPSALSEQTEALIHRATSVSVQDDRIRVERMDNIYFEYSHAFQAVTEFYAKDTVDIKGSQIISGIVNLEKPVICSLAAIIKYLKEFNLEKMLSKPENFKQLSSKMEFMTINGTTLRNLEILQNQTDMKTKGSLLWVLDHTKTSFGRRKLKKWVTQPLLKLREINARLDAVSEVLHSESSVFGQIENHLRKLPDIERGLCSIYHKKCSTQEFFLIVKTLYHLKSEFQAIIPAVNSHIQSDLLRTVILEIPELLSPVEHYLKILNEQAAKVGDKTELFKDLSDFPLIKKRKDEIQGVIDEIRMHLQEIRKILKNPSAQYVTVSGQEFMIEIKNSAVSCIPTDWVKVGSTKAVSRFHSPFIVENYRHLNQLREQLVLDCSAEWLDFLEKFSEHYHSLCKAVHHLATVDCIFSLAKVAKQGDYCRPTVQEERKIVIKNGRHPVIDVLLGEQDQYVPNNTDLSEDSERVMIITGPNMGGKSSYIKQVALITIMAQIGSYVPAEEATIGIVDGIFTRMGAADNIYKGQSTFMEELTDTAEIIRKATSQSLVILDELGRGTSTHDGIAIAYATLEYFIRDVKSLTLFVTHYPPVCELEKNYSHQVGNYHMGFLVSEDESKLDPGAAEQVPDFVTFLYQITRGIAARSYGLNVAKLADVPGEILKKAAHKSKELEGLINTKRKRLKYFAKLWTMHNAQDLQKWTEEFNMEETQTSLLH
Sequence of UniProt Q9Y530 (Q9Y530 whole entry, looked up): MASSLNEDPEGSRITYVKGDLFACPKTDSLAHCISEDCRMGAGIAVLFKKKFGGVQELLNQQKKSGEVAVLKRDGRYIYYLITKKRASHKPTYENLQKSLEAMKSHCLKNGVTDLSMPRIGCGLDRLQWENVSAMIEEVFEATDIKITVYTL
Sequence of UniProt Q9UDX5 (Q9UDX5 whole entry, looked up): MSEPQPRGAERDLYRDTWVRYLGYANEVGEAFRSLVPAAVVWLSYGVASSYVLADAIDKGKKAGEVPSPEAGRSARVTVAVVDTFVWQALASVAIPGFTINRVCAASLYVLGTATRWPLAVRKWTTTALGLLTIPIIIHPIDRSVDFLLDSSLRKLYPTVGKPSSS

log2 fold change, inactive:
ORC2 (UniProt Q13416) 0.012
NIPSNAP3A (UniProt Q9UFN0) -0.023
N6AMT1 (UniProt Q9Y5N5) -0.084
OTUD7B (UniProt Q6GQQ9) -0.006
MSH2 (UniProt P43246) -0.011
MRPL53 (UniProt Q96EL3) 0.049
NFKBIE (UniProt O00221) 0.047
NCAPH2 (UniProt Q6IBW4) -0.027
MRPS18A isoform 2 (UniProt Q9NVS2) 0.041
NOB1 (UniProt Q9ULX3) 0.047
NCAPG2 (UniProt Q86XI2) 0.004
NUMB (UniProt P49757) -0.031
OARD1 (UniProt Q9Y530) 0.011
NF1 (UniProt P21359) 0.03
NTMT1 (UniProt Q9BV86) -0.007
MYD88 isoform 6 (UniProt Q99836) 0.021
NUSAP1 (UniProt Q9BXS6) 0.01
MVB12A (UniProt Q96EY5) -0.011
NAT1 (UniProt P18440) 0.035
MSH3 (UniProt P20585) -0.027
NCK1 (UniProt P16333) -0.003
NGLY1 (UniProt Q96IV0) 0.002
NOA1 (UniProt Q8NC60) 0.039
NUB1 (UniProt Q9Y5A7) -0.012
NAA30 (UniProt Q147X3) 0.039
NUDT5 (UniProt Q9UKK9) 0.004
NOSIP (UniProt Q9Y314) -0.016
MTFP1 (UniProt Q9UDX5) -0.032
NFATC1 (UniProt O95644) -0.025
MYOM1 (UniProt P52179) 0.215
MTCH2 (UniProt Q9Y6C9) 0.013
PAK1 (UniProt Q13153) 0.016
NFATC2 (UniProt Q13469) -0.047
NOC2L (UniProt Q9Y3T9) 0.01
NEK7 (UniProt Q8TDX7) 0.038

Compound: COc1cc2nc(-c3cc(F)ccc3O)nc(N[C@@H]3CNC[C@H]3C(C)(C)O)c2cc1OC
Test: as above
Method in brief: as §1

log2 fold change, inactive:
ORC2 (UniProt Q13416) -0.002
NIPSNAP3A (UniProt Q9UFN0) 0.005
N6AMT1 (UniProt Q9Y5N5) 0.004
OTUD7B (UniProt Q6GQQ9) -0.031
MSH2 (UniProt P43246) -0.002
MRPL53 (UniProt Q96EL3) 0
NFKBIE (UniProt O00221) -0.03
NCAPH2 (UniProt Q6IBW4) 0.01
MRPS18A isoform 2 (UniProt Q9NVS2) -0.017
NOB1 (UniProt Q9ULX3) -0.031
NCAPG2 (UniProt Q86XI2) -0.01
NUMB (UniProt P49757) -0.007
OARD1 (UniProt Q9Y530) 0.028
NF1 (UniProt P21359) 0.006
NTMT1 (UniProt Q9BV86) -0.016
MYD88 isoform 6 (UniProt Q99836) -0.005
NUSAP1 (UniProt Q9BXS6) -0.002
MVB12A (UniProt Q96EY5) -0.035
NAT1 (UniProt P18440) 0.039
MSH3 (UniProt P20585) 0.006
NCK1 (UniProt P16333) -0.007
NGLY1 (UniProt Q96IV0) 0.001
NOA1 (UniProt Q8NC60) 0.023
NUB1 (UniProt Q9Y5A7) -0.004
NAA30 (UniProt Q147X3) -0.066
NUDT5 (UniProt Q9UKK9) 0.003
NOSIP (UniProt Q9Y314) 0.015
MTFP1 (UniProt Q9UDX5) 0.003
NFATC1 (UniProt O95644) 0.001
MYOM1 (UniProt P52179) -0.06
MTCH2 (UniProt Q9Y6C9) -0.062
PAK1 (UniProt Q13153) 0.02
NFATC2 (UniProt Q13469) -0.007
NOC2L (UniProt Q9Y3T9) 0.06
NEK7 (UniProt Q8TDX7) 0.057

Compound: COc1cc2ncnc(Nc3ccc(F)c(Cl)c3)c2cc1OCCCN1CCOCC1 [gefitinib]
Test: as above
Method in brief: as §1

log2 fold change, inactive:
ORC2 (UniProt Q13416) -0.011
NIPSNAP3A (UniProt Q9UFN0) -0.023
N6AMT1 (UniProt Q9Y5N5) -0.045
OTUD7B (UniProt Q6GQQ9) 0.062
MSH2 (UniProt P43246) -0.007
MRPL53 (UniProt Q96EL3) -0.048
NFKBIE (UniProt O00221) 0.014
NCAPH2 (UniProt Q6IBW4) -0.048
MRPS18A isoform 2 (UniProt Q9NVS2) 0.008
NOB1 (UniProt Q9ULX3) -0.022
NCAPG2 (UniProt Q86XI2) 0.038
NUMB (UniProt P49757) 0.052
OARD1 (UniProt Q9Y530) -0.014
NF1 (UniProt P21359) 0.058
NTMT1 (UniProt Q9BV86) 0.057
MYD88 isoform 6 (UniProt Q99836) -0.039
NUSAP1 (UniProt Q9BXS6) -0.012
MVB12A (UniProt Q96EY5) -0.055
NAT1 (UniProt P18440) 0.031
MSH3 (UniProt P20585) -0.012
NCK1 (UniProt P16333) 0.026
NGLY1 (UniProt Q96IV0) -0.044
NOA1 (UniProt Q8NC60) -0.042
NUB1 (UniProt Q9Y5A7) -0.049
NAA30 (UniProt Q147X3) 0.015
NUDT5 (UniProt Q9UKK9) -0.002
NOSIP (UniProt Q9Y314) -0.049
MTFP1 (UniProt Q9UDX5) -0.011
NFATC1 (UniProt O95644) 0.027
MYOM1 (UniProt P52179) 0.026
MTCH2 (UniProt Q9Y6C9) -0.007
PAK1 (UniProt Q13153) -0.06
NFATC2 (UniProt Q13469) -0.025
NOC2L (UniProt Q9Y3T9) -0.03
NEK7 (UniProt Q8TDX7) -0.049

Source: the supplement of paper PMC10849652
